According to PubChem BioAssay:
Results filed as inconclusive are left out. The source made the active and inactive calls.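 Rule for the calls, unless noted: active = viability at or below 30% in both replicate assays; inconclusive = viability at or below 30% in just one of the two assays; inactive = the rest.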

Key:
[1] = reducers of endogenous Her2 protein level, primary screen, SKBR3 breast tumor cells, AlphaScreen, ATP viability (AID 461;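 active = Her2 level under about 52% in both replicate screens, with viability over 70% of control, limit read from the data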;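 for Her2 level: lower value means less Her2 protein in the cells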;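 for viability: percent of carrier control wells set as 100% viability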); details: 18-24 h, measured here: SKBR3 viability, ATP luminescence, at 10 µM
[2] = biological target: Receptor tyrosine-protein kinase erbB-2 (Homo sapiens) (UniProt P04626); assay: as above; details: 18-24 h, at 10 µM, stronger effect = lower value
Receptor tyrosine-protein kinase erbB-2 (Homo sapiens), sequence (P04626 whole entry, looked up): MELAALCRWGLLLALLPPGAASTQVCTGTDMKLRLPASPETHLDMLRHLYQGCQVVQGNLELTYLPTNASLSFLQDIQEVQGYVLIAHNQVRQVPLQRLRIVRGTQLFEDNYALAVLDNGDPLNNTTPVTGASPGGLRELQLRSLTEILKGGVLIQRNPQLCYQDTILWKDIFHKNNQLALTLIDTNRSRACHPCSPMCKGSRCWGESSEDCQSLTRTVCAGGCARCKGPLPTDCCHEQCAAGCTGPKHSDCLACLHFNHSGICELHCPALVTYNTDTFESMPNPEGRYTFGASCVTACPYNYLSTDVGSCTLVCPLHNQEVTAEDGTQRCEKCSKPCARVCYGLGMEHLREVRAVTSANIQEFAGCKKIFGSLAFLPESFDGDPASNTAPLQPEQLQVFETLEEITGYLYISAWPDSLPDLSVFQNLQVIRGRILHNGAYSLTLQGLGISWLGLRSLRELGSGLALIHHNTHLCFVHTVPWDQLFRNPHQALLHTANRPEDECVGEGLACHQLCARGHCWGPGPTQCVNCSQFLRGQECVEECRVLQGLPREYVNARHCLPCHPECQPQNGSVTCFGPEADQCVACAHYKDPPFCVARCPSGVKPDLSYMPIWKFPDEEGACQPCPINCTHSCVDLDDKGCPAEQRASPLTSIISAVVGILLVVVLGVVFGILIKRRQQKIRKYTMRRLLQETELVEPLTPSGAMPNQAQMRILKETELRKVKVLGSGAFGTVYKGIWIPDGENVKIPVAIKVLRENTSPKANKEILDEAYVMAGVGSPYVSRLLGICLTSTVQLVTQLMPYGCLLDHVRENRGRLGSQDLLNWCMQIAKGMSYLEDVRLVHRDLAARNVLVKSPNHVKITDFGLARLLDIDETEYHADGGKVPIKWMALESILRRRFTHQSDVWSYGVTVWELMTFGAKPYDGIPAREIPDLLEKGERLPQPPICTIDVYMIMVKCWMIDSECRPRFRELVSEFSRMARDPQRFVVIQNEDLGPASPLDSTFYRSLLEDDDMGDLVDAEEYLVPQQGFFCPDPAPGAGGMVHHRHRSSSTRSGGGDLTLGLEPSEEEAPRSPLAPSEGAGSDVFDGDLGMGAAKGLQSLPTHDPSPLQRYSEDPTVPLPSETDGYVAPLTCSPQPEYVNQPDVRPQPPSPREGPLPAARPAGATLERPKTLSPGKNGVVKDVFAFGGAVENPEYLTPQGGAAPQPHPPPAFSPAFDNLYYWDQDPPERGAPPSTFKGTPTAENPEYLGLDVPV

[3] = SK-BR-3 cell growth inhibitors, pilot screen, 24 h, human (AID 572;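 active = viability at or below 10% of carrier control in both of two separate runs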;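 note: compound exposure lasted between 18 and 24 h rather than exactly 24 h; 100% = carrier-treated control wells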); details: SK-BR-3 viability, CellTiter-Glo luminescence, at 10 µM, stronger effect = lower value
[4] = HUVEC growth inhibition – cell-based, human, primary screen (AID 575); details: HUVEC proliferation, CellTiter-Glo luminescence, 72 h; at 10 µM; stronger effect = lower value;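 note: 100% = median of untreated cell wells with 0.1% DMSO on each plate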
[5] = growth inhibitors of H69AR lung tumor, primary screen, human, duplicate replicates (AID 580;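 active = viability at or under a set limit in both replicates, limit being median viability minus 3 SD, cut at about 48% in these data, passing the limit was not always enough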;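 note: 100% = mean luminescence of untreated wells and 0% = no signal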); details: H69AR lung tumor cells viability, ATP luminescence, 72 h; at 10 µM; stronger effect = lower value
[6] = reversal of MRP1-mediated doxorubicin resistance, pilot screen, H69AR cells, doxorubicin co-treatment (AID 601;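 active = viability loss from added drug above about 55%, and viability with drug at most 40%, in both replicates, limit read from the data, passing the limit was not always enough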); details: CellTiter-Glo, 72 h, at 10 µM; for differential viability (reversal): stronger effect = higher value
[7] = 384-well plate pilot, post-Golgi transport modulator project, inhibition of yeast transport mutant growth (AID 636; in the data active = inhibition above about 31%); details: absorbance 615 nm, about 18 h, stronger effect = higher value
[8] = growth suppression of yeast trafficking mutant, preliminary HTS, modulators of trafficking downstream of Golgi apparatus project, 1536-format plate, OD 615 nm (AID 637; in the data active = inhibition above about 30%); details: yeast transport mutant growth, absorbance 615 nm, 18 h; stronger effect = higher value
[9] = OD615 S. cerevisiae growth inhibition, permissive medium, pilot counter-assay, permissive growth control for S. cerevisiae lifespan shortening project (AID 705;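 active = growth inhibition above 25% in both replicates, a cutoff set 3 SD above the mean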); details: OD615, 24 h, at 10 µM, stronger effect = higher value
[10] = Restrictive medium S. cerevisiae growth inhibition, OD615, pilot screen of yeast lifespan reduction project, restrictive growth control (AID 706;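 active = growth inhibition above a set limit, 3 SD over mean compound inhibition, in both replicates, cut at about 43% in these data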;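 note: modified DeaD lifespan yeast strain shifted to restrictive glucose medium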); details: OD615, 48 h, at 10 µM, stronger effect = higher value
[11] = viability gain of MRP-1-high H69AR cells under doxorubicin, pilot screen, MRP-1 activator project, CellTiter-Glo, duplicate (AID 807;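 active = viability increase at or above a cutoff of the median across tested compounds plus 3 SD, cut at about 8.5% in these data, passing the limit was not always enough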;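 note: compound pretreatment 18-22 h then 72 h combined with doxorubicin; 0% = doxorubicin alone and 100% = vehicle without doxorubicin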); details: H69AR viability with doxorubicin, CellTiter-Glo luminescence; at 10 µM; stronger effect = higher value
[12] = growth suppression of beta-catenin knockout HCT116, pilot screen, human colon tumor cells (AID 823;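 active = cell viability at or below a set limit in both duplicate runs, the limit being the all-compound median minus 4 SD, cut at about 23% in these data, passing the limit was not always enough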;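 note: 0% = wells killed by 20 µM Hyamine and 100% = untreated DMSO cell wells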); details: CellTiter-Glo, 60 h, at 10 µM, stronger effect = lower value
[13] = growth suppression of PTEN-deleted HCT116, pilot screen, cell-based, HCT116 clonal line, CellTiter-Glo (AID 824;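 active = viability at or below 27.92% in each of two runs, the all-compound median minus 4 SD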;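 note: 0% = 20 µM Hyamine control and 100% = vehicle cell control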); details: 60 h, at 10 µM, stronger effect = lower value
[14] = inhibitors of the yeast RAM network, pilot screen, dse1pr::URA3 reporter, 5-FOA selection (AID 869;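 active = inhibition over a set limit, the all-compound mean plus 3 SD, in both replicate runs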;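 note: 0% = DMSO wells with no growth and 100% = 10 µM 1-NA-PP1 with full growth; RAM network block rescues cells from 5-FOA so hits raise OD615 growth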); details: S. cerevisiae dse1pr::URA3 5-FOA growth, OD615, 2 d; at 10 µM; stronger effect = higher value; strain carries analog-sensitive mutant Cbk1 kinase
[15] = RAM signaling pathway blockade in yeast – S. cerevisiae, Pdr1DBD-CYC8 efflux-inhibited sensitized strain, primary screen (AID 1298;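 active = RAM network inhibition above 8.4% in each of two replicates, 3 SD over the compound average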;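 note: 0% = DMSO untreated cells without growth and 100% = 10 µM 1-NA-PP1 full growth; higher means more yeast growth rescued from 5-FOA killing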); details: S. cerevisiae cbk1-as DSE1-URA3 strain, 5-FOA growth OD615, 2 d; at 50 µM; stronger effect = higher value
[16] = H69AR cells + 2 uM doxorubicin, measured here: viability with 2 uM doxorubicin, stronger effect = lower value
[17] = H69AR cells, compound alone cytotoxicity

Compound	viability [1]	Her2 level [2]	viability [3]	viability [4]	viability [5]	differential viability (reversal) ([6]; H69AR cells + 2 uM doxorubicin)	viability [6, 16]	viability [6, 17]	inhibition [7]	inhibition [8]	growth inhibition [9]	growth inhibition [10]	viability increase [11]	viability [12]	viability [13]	inhibition [14]	RAM network inhibition [15]
CC(C)c1nnc(NC(=O)Cc2cccs2)s1	106%	92% (inactive)	106% (inactive)	106% (inactive)	96.7% (inactive)	6.08% (inactive)	90.6%	96.7%	-2.53% (inactive)	1.48% (inactive)	-2.5% (inactive)	-0.8% (inactive)	-0.07% (inactive)	99.5% (inactive)	94.8% (inactive)	2.64% (inactive)	0.83% (inactive)
CCOC(=O)c1ccc2ncc(C(=O)OCC)c(NCCN(C)C)c2c1	84%	99.5% (inactive)	84% (inactive)	102% (inactive)	91.8% (inactive)	10.6% (inactive)	81.2%	91.8%	-0.8% (inactive)	1.83% (inactive)	-4.69% (inactive)	2.56% (inactive)	-1.02% (inactive)	95.8% (inactive)	94.8% (inactive)	2.64% (inactive)	2.56% (inactive)
COc1ccc(N2CCN(Cc3nc4c(c(=O)n(C)c(=O)n4C)n3Cc3ccccc3C)CC2)cc1	92.5%	81% (inactive)	92.5% (inactive)	94.5% (inactive)	80% (inactive)	25.1% (inactive)	54.9%	80%	-2.4% (inactive)	-2% (inactive)	-12.5% (inactive)	-24.9% (inactive)	-4.52% (inactive)	90.7% (inactive)	77.6% (inactive)	1.29% (inactive)	-0.26% (inactive)
Cc1cc(C)c(NC(=O)Cn2cc3c(n2)CCCC3)c(C)c1	87.5%	103% (inactive)	87.5% (inactive)	104% (inactive)	96.5% (inactive)	-3.94% (inactive)	100%	96.5%	-6% (inactive)	5.74% (inactive)	6.13% (inactive)	12.4% (inactive)	-0.84% (inactive)	109% (inactive)	94.9% (inactive)	2.3% (inactive)	4.34% (inactive)
CCOC(=O)C1CCN(Cc2ccc(OC)c(C)c2OC)CC1	88.5%	97.5% (inactive)	88.5% (inactive)	108% (inactive)	86.9% (inactive)	3.22% (inactive)	83.7%	86.9%	-2.4% (inactive)	-7.1% (inactive)	-2.98% (inactive)	2.96% (inactive)	-4.57% (inactive)	78.3% (inactive)	80.3% (inactive)	1.16% (inactive)	1.41% (inactive)
CCOC(=O)c1ccc(NC(=O)Cn2cc3c(n2)CCC(C)C3)cc1 (stereo not drawn)	91.5%	92% (inactive)	91.5% (inactive)	91.4% (inactive)	91.9% (inactive)	-7.62% (inactive)	99.5%	91.9%	-2.8% (inactive)	-2.13% (inactive)	-3.82% (inactive)	5.5% (inactive)	0.35% (inactive)	102% (inactive)	106% (inactive)	1.92% (inactive)	6.92% (inactive)
CCc1ccccc1NC(=O)c1cnc2n(c1=O)CCS2	90.5%	90% (inactive)	90.5% (inactive)	95% (inactive)	91.6% (inactive)	3.48% (inactive)	88.1%	91.6%	-1.33% (inactive)	-4.26% (inactive)	-7.06% (inactive)	1.6% (inactive)	3.48% (inactive)	90.9% (inactive)	97% (inactive)	1.32% (inactive)	5.66% (inactive)
O=c1c(-c2ccccc2)coc2c(CN3CCOCC3)c(O)ccc12	110%	105% (inactive)	110% (inactive)	96.4% (inactive)	99% (inactive)	-1.39% (inactive)	100%	99%	0.95% (inactive)	-7.87% (inactive)	-9.23% (inactive)	4.11% (inactive)	-4.13% (inactive)	91.7% (inactive)	99.7% (inactive)	0.58% (inactive)	-0.61% (inactive)
COc1ccccc1-n1c(=O)[nH]c2c(C(N)=O)nc(-c3cccnc3)nc21	82.5%	88.5% (inactive)	82.5% (inactive)	73.7% (inactive)	69.9% (inactive)	-5.7% (inactive)	75.6%	69.9%	-3.2% (inactive)	-3.93% (inactive)	-7.79% (inactive)	-16.8% (inactive)	-7.14% (inactive)	72.9% (inactive)	67.7% (inactive)	2.47% (inactive)	4.37% (inactive)
CC(C)(C)SCCNC(=O)COc1ccc(Cl)cc1	94.5%	90% (inactive)	94.5% (inactive)	113% (inactive)	109% (inactive)	19.5% (inactive)	89.4%	109%	-6.89% (inactive)	4.1% (inactive)	-8.49% (inactive)	-12% (inactive)	0.22% (inactive)	96.2% (inactive)	96.9% (inactive)	-0.23% (inactive)	4.53% (inactive)
O=C(NCCN1CCOCC1)c1ccc2c(c1)N(Cc1ccccc1F)C(=O)CS2	94%	100% (inactive)	94% (inactive)	95% (inactive)	92.6% (inactive)	-7.79% (inactive)	100%	92.6%	-6.4% (inactive)	1.59% (inactive)	7.73% (inactive)	7.02% (inactive)	1.73% (inactive)	102% (inactive)	102% (inactive)	1.9% (inactive)	1.89% (inactive)
Cc1ccc(-c2noc(CN3CCN(c4ccccc4F)CC3)n2)cc1	89.5%	95.5% (inactive)	89.5% (inactive)	121% (inactive)	92.5% (inactive)	-3.02% (inactive)	95.5%	92.5%	1.87% (inactive)	-1.5% (inactive)	1.99% (inactive)	-1.21% (inactive)	-2.06% (inactive)	93.3% (inactive)	92.4% (inactive)	-0.38% (inactive)	3.79% (inactive)
CN1CCN(c2nc3c(c(=O)[nH]c(=O)n3C)n2CCSc2nc3ccccc3s2)CC1	87%	90.5% (inactive)	87% (inactive)	98% (inactive)	75.2% (inactive)	-10.6% (inactive)	85.8%	75.2%	-0.51% (inactive)	1% (inactive)	-6.02% (inactive)	-0.85% (inactive)	-2.32% (inactive)	98.3% (inactive)	91.9% (inactive)	2.66% (inactive)	-1.87% (inactive)
CCCN1CC23C=CC(O2)C(C(=O)O)C3C1=O (stereo not drawn)	81.5%	94% (inactive)	81.5% (inactive)	85.4% (inactive)	98.1% (inactive)	-1.58% (inactive)	99.7%	98.1%	-3.87% (inactive)	0.16% (inactive)	-2.17% (inactive)	2.93% (inactive)	-0.49% (inactive)	100% (inactive)	101% (inactive)	1.96% (inactive)	-1.04% (inactive)
Oc1ccc2ccccc2c1CN1CCN(c2ccccc2F)CC1	110%	90% (inactive)	110% (inactive)	90.1% (inactive)	76.6% (inactive)	3.1% (inactive)	73.5%	76.6%	-3.47% (inactive)	-0.33% (inactive)	-13.8% (inactive)	-10.6% (inactive)	-5.72% (inactive)	95.4% (inactive)	93.9% (inactive)	0.72% (inactive)	0.16% (inactive)
COc1cccc(NC(=O)c2ccco2)c1	99%	116% (inactive)	99% (inactive)	94.5% (inactive)	94.9% (inactive)	7.72% (inactive)	87.2%	94.9%	-3.38% (inactive)	-4.33% (inactive)	-0.175% (inactive)	6.41% (inactive)	-4.31% (inactive)	107% (inactive)	98.7% (inactive)	0.235% (inactive)	-0.82% (inactive)
Cc1ccc(C)c2[nH]c(=O)c(CCNC(=O)CC(C)(C)C)cc12	88%	105% (inactive)	88% (inactive)	103% (inactive)	90.9% (inactive)	21.2% (inactive)	69.7%	90.9%	-4.27% (inactive)	-4.5% (inactive)	-4.09% (inactive)	-11.6% (inactive)	1.59% (inactive)	104% (inactive)	92.6% (inactive)	1.04% (inactive)	4.85% (inactive)
COc1ccc(OC)c(C2=NOC(C(=O)Nc3c(C)n(C)n(-c4ccccc4)c3=O)C2)c1 (stereo not drawn)	88.5%	96% (inactive)	88.5% (inactive)	84.6% (inactive)	95.3% (inactive)	8.86% (inactive)	86.5%	95.3%	-2.93% (inactive)	-7.54% (inactive)	-11.8% (inactive)	-24% (inactive)	-0.56% (inactive)	99.4% (inactive)	107% (inactive)	0.74% (inactive)	3.94% (inactive)
COc1cccc(-c2cc(C(=O)N3CCCCCC3)no2)c1	98.5%	94% (inactive)	98.5% (inactive)	77.4% (inactive)	85.9% (inactive)	8.21% (inactive)	77.7%	85.9%	-5.2% (inactive)	2.83% (inactive)	-12.5% (inactive)	-18.2% (inactive)	-0.05% (inactive)	96.6% (inactive)	90.9% (inactive)	0.305% (inactive)	0.68% (inactive)
